Screening data (PubChem)
In the library only some 7.1% were active in any assay of this set; here they are far more common.
ATXN viability: cell viability loss in ATXN counter-screen; S2 cells (HEK-293 line with an ATXN2-luciferase reporter) viability, CellTiter-Fluor protease fluorescence, 24 h; Potency, µM (titrated, usually from 56.7 µM), hits mostly cytotoxic; 400,000 compounds, 0.49% hits; AID 651635; note: nearly all actives have a fitted effect of over 40% in size
SW480 rerep: inducers of DNA re-replication in SW480 colon cancer cells | Potency, µM (top dose mostly 46.1 µM), hits mostly activators | 340,000 compounds, 1.8% hits | AID 624297 | SW480 DNA re-replication, Hoechst DNA content imaging, 48 h; note: nearly all actives have a fitted effect of over 55% in size
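Readout is total intensity of Hoechst-stained nuclei, excited at 405 nm and collected at 500-530 nm. Compound treatment lasted 48 hr at 37 C in 5% CO2 before staining.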
ATXN2 expr inh: inhibitors of ATXN2 expression | HEK-293 ATXN2-luciferase reporter, luminescence, 24 h | Potency, µM (series often up to 57 µM), most hits filed as inhibitors | 360,000 compounds, 0.72% hits | AID 1745845; note: nearly all actives have a fitted effect of over 55% in size
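ATXN2-luciferase reporter cells (luciferase flanked by upstream and downstream ATXN2 gene portions) were treated 24 h at 37 °C with compounds at up to 57 uM. SteadyGlo luminescence gave expression; GF-AFC fluorescence gave viability.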
IL1B secr inh: blocks inflammasome-driven IL-1 beta release. THP-1 LPS/ATP IL-1B secretion, AlphaLISA, 16 h; active compounds read low. activity change, % at 57.5 µM. 360,000 compounds, 4.7% hits. AID 743279; in the data active = activity change below about -50%; inconclusive = mostly about -30% to -49%
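THP-1 cells pretreated 1 hr with compounds (up to 57.5 uM final), then stimulated with LPS (250 ng/mL final) plus ATP (1.25 mM final); secreted IL-1B measured by AlphaLISA after 16 hr, decreased signal indicating inhibition.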
PINK1 modulator: changes PINK1 expression; PINK1 immunofluorescence, high-content cytometry, 24 h; Potency, µM (titrated, usually from 76.6 µM), most hits filed as activators; 410,000 compounds, 0.2% hits; active = well fitted activation curve with a large enough effect; inconclusive = small, poorly fitted or top-dose-only effect; cell line not stated here; note: nearly all actives have a fitted effect of over 65% in size
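PINK1 protein level read as immunofluorescence by microplate cytometer in a fixed, stained stable cell line after 24 h exposure to five compound concentrations, with CCCP as control.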
MCF10A rereplic: induces DNA re-replication in MCF 10a normal breast cells. MCF 10A DNA re-replication, Hoechst nuclear intensity, 48 h. Potency, µM (titrated, usually from 46.1 µM), hits mostly activators. 350,000 compounds, 2.9% hits; note: nearly all actives have a fitted effect of over 50% in size
Large screens that a line does not name were inactive. Unless noted, calls come from the whole dose curve; as a rule, active = well fitted curve in the direction sought with a large enough effect; inconclusive = small, poorly fitted or top-dose-only effect, or another doubt; inactive = no such curve, though single readings can be large; an effect the other way counts as inactive or inconclusive.

COc1ccc(C(=O)/C=C/c2ccsc2)cc1CSCC(=O)O	SW480 rerep inconclusive, IL1B secr inh -69, MCF10A rereplic 18µM
CS(=O)(=O)N(CC(=O)Nc1ccc2c(c1)OCCO2)Cc1ccccc1	none
O=C(NC1CCN(Cc2ccccc2)CC1)c1cc(S(=O)(=O)Nc2ccc(F)cc2)ccc1Cl	IL1B secr inh -69
O=c1[nH]c(CN2CCN(c3ccccc3O)CC2)nc2scc(-c3ccccc3Cl)c12	IL1B secr inh -52
CSCCC(=O)N(C)CC1CCN(CCc2cccc(C(F)(F)F)c2)CC1	SW480 rerep inconclusive (no result: ATXN2 expr inh)
COc1ccc(-n2nc3c(N4CCC(C(=O)NCCc5ccccc5C)CC4)nnc(C)c3c2C)cc1	ATXN viability inconclusive, SW480 rerep inconclusive, ATXN2 expr inh inconclusive, IL1B secr inh -82.8, MCF10A rereplic 9.2µM
O=C(Nc1ccc(Cl)c(C(F)(F)F)c1)C(Cc1ccccc1)NS(=O)(=O)c1cccc2nsnc12 (configuration not stated)	ATXN viability inconclusive (no result: SW480 rerep, IL1B secr inh, MCF10A rereplic)
CC(C)C[C@H](NC(=O)c1[nH]cnc1C(=O)Nc1ccc(Cl)cc1)C(=O)OC(C)(C)C	ATXN viability 28µM, SW480 rerep inconclusive, ATXN2 expr inh inconclusive, IL1B secr inh inconclusive
Cc1cc(O)cc2c1C1CCC3(C)C(O)CCC3C1C=C2 (configuration not stated)	SW480 rerep inconclusive, MCF10A rereplic inconclusive
COc1ccc(-c2cn[nH]c2-c2ccc(OCC(=O)NN)cc2O)cc1OC	none
Cc1ccc(C)c(N(C(=O)c2nsc(Cl)c2Cl)C(C(=O)NC2CCCC2)c2ccc(O)cc2)c1 (configuration not stated)	ATXN2 expr inh inconclusive, IL1B secr inh -71.4
Cc1c(O)ccc(/C=N/Nc2ncccc2[N+](=O)[O-])c1O	none
COc1ccc2c(c1)C(=O)CC2	none (no result: ATXN viability, SW480 rerep, ATXN2 expr inh, IL1B secr inh, MCF10A rereplic)
CC(NC(=O)c1ccc2c(c1)N(Cc1ccc(Cl)cc1)C(=O)c1ccccc1S2=O)c1ccccc1 (configuration not stated)	none (no result: SW480 rerep, IL1B secr inh, MCF10A rereplic)
CCOc1ccc(C(NC(C)=O)c2cc(Cl)c3cccnc3c2O)cc1 (configuration not stated)	none (no result: ATXN viability, SW480 rerep, ATXN2 expr inh, IL1B secr inh, MCF10A rereplic)
CN=C(NC)NCc1ccccc1	none (no result: SW480 rerep, ATXN2 expr inh, IL1B secr inh, PINK1 modulator, MCF10A rereplic)
CN(CC(=O)Nc1ccc(OC(F)(F)F)cc1)C(=O)/C=C/c1cc2c(cc1[N+](=O)[O-])OCO2	none
O=C(Nc1cccs1)Nc1cc(C(F)(F)F)ccc1Cl	none (no result: ATXN viability, SW480 rerep, ATXN2 expr inh, IL1B secr inh, MCF10A rereplic)
CCOC(=O)/C(N=Nc1ccc(C(=O)O)cc1[N+](=O)[O-])=C(\C)O	ATXN viability inconclusive, MCF10A rereplic 3.66µM
CCOc1ccc(C2C(C(=O)OC)=CN(CCOC)C=C2C(=O)OC)cc1	SW480 rerep inconclusive (no result: ATXN viability)
Nc1ncnc2c(C3OC(CO)C(O)C3O)c[nH]c12 (configuration not stated)	SW480 rerep 0.21µM, ATXN2 expr inh inconclusive, IL1B secr inh -104, MCF10A rereplic inconclusive (no result: ATXN viability)
Cc1ccc(C(=O)NC(=C(Cl)Cl)S(=O)(=O)c2ccc(Cl)cc2)cc1	ATXN viability inconclusive, SW480 rerep inconclusive, ATXN2 expr inh inconclusive, IL1B secr inh -64.0, MCF10A rereplic inconclusive
Cc1ccc(S(=O)(=O)C(NC(=O)c2ccccc2)=C(Cl)Cl)cc1	ATXN viability inconclusive, SW480 rerep inconclusive, ATXN2 expr inh inconclusive, IL1B secr inh -116.7, PINK1 modulator inconclusive, MCF10A rereplic 6.51µM
CCOC(=O)c1c(-c2ccccc2)csc1NC(=O)CCN1C(=O)c2ccccc2C1=O	none
CC(=O)Nc1cccc(-c2cn3ccc(C)cc3n2)c1	ATXN viability inconclusive
O=C1NC2c3c(I)sc(I)c3C(=O)C2O1 (configuration not stated)	SW480 rerep 16µM, ATXN2 expr inh inconclusive, IL1B secr inh -56, MCF10A rereplic 13µM (no result: ATXN viability)
CCOC(=O)C1=Nc2ccccc2C1=[N+]=[N-]	SW480 rerep inconclusive, ATXN2 expr inh inconclusive, IL1B secr inh -71, MCF10A rereplic 2.6µM (no result: ATXN viability)
COc1ccc(OC)c(NC(=O)C(C)n2c(=O)c(-c3ccccc3NC(C)=O)nc3ccccc32)c1 (configuration not stated)	none (no result: ATXN viability, SW480 rerep, ATXN2 expr inh, IL1B secr inh, MCF10A rereplic)
